Experimental data reported in PubChem BioAssay (NCI).
This is part of a sample that, as a whole, favours compounds with a hit. Of some 79,000 tested, about 15% had one in any assay. No stated cut-off is given here; in the data, active means growth inhibition above about 70%; inactive means the rest.

How the values were obtained:
[1] = NCI Yeast Anticancer Drug Screen. Data for the rad50 strain (AID 155);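 further: 0% = growth of vehicle-only cultures of the same strain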; settings: S. cerevisiae rad50 strain growth inhibition; at 50.0 µM; active compounds read high
Method in brief: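 Cells are treated with compound, grown, and their growth is then scored against vehicle-only cultures of the same repair-deficient yeast strain.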

[2] = NCI Yeast Anticancer Drug Screen. Data for the mec2-1 strain (AID 157); settings: S. cerevisiae mec2-1 strain, at 50.0 µM, active compounds read high
Method in brief: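 Yeast mec2-1 mutant treated with compound. Readout: growth inhibition vs vehicle controls.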

[3] = NCI Yeast Anticancer Drug Screen. Data for the sgs1 mgt1 strain (AID 161);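 further: 0% = growth of cultures given vehicle only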; settings: S. cerevisiae sgs1 mgt1 strain, at 50.0 µM, active compounds read high
Method in brief: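 Test agents were incubated with a DNA-repair-mutant yeast strain. Growth was then read and compared against vehicle-treated controls.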

[4] = NCI Yeast Anticancer Drug Screen. Data for the cln2 rad14 strain (AID 165);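 further: 0% = growth equal to vehicle treated cultures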; settings: S. cerevisiae cln2 rad14 strain, at 50.0 µM, active compounds read high
Method in brief: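 cln2 rad14 yeast strain; compound exposure; growth inhibition read vs vehicle controls.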

[5] = NCI Yeast Anticancer Drug Screen. Data for the bub3 strain (AID 167); settings: S. cerevisiae bub3 mutant strain, at 50.0 µM, active compounds read high
Method in brief: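 Part of a panel of yeast mutants defective in DNA damage repair or cell cycle regulation. Each strain is grown with compound, and inhibition is calculated relative to solvent-treated cultures.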

[6] = NCI Yeast Anticancer Drug Screen. Data for the mlh1 rad18 strain (AID 175); settings: S. cerevisiae mlh1 rad18 strain growth inhibition; at 50.0 µM; active compounds read high
Method in brief: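 Yeast w/ defined DNA-repair lesions; compound exposure; growth vs vehicle controls → % inhibition.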

Measured: growth inhibition

CCOC(=O)c1c(-c2ccc(Cl)cc2)c(C#N)c(=S)n(C2OC(COC(C)=O)C(OC(C)=O)C(OC(C)=O)C2OC(C)=O)c1-c1ccccc1 (stereo unspecified)
inactive: [1] -1.45% | [2] -3.9% | [3] -6.8% | [4] 25.9% | [5] 17.9% | [6] 4.7%

CCCCCCCCCCCCCCCCCCNC(=O)Nc1ccc(OC)cc1OC
inactive: [1] 15.4% | [2] 37% | [3] -0.3% | [4] 3% | [5] 2.8% | [6] 13.3%

Cc1ccc[nH]c1=O
inactive: [1] -9.9% | [2] -15.1% | [3] -0.6% | [4] -8.05% | [5] -8.45% | [6] 2.4%

OC1CCC2CCCC2C1 (stereo unspecified)
inactive: [1] 1.6% | [2] -1.7% | [3] -2.2% | [4] 1% | [5] -8.6% | [6] -1.2%

COc1cc([C@@H]2c3cc4c(cc3[C@@H](Nc3ccccc3C(=O)c3ccccc3)[C@H]3COC(=O)[C@H]23)OCO4)cc(OC)c1OC
inactive: [1] 9.35% | [2] 9.95% | [3] -18.5% | [4] 13.2% | [5] 1.05% | [6] -34.5%

CC1(C)N=C(N)N=C(N)N1c1ccc(NC(=O)Nc2ccccc2)cc1
inactive: [1] 16.6% | [2] -13.2% | [3] 16.1% | [4] -43.2% | [5] -2.35% | [6] 10.3%

O=S1(=O)OCCOS(=O)(=O)C1I
inactive: [1] -8.1% | [2] -30.2% | [3] -12.4% | [4] 11.3% | [5] -21.5% | [6] -29.6%

O=C1CCC(C2(O)c3ccccc3-c3ccccc32)C(=O)N1 (stereo unspecified)
inactive: [1] -20.7% | [2] -16.1% | [3] -22.3% | [4] 22.4% | [5] 4.65% | [6] 1.4%

O=C1CCCC1C(O)(C(F)(F)F)C(F)(F)F (stereo unspecified)
inactive: [1] -24.8% | [2] -19.9% | [3] -8.05% | [4] 16.6% | [5] -12% | [6] -21.1%

CCC(=O)Nc1cccc([N+](=O)[O-])c1OC
inactive: [1] -5.35% | [2] 23.4% | [3] -7.45% | [4] -52.2% | [5] 9.15% | [6] -15.2%

O=C(c1ccco1)C(O)c1ccccc1 (stereo unspecified)
inactive: [1] 1.3% | [2] 8.9% | [3] -2.6% | [4] -2.55% | [5] -11.9% | [6] 5.95%

O=[N+]([O-])c1ccc(N/N=C2/C(=C/c3cccc4ccccc34)CCc3ccccc32)c([N+](=O)[O-])c1
inactive: [1] -13.6% | [2] -16.3% | [3] -20.8% | [4] -32.5% | [5] 37.5% | [6] -19.6%

Cc1n[n+](CC(=O)c2ccccc2)c2sc(N)nn12
inactive: [1] -55.8% | [2] -31.4% | [3] -58.6% | [4] -50% | [5] -16.1% | [6] -70.5%

CC(=O)Oc1cc2c(c3ccccc13)CCC2=O
inactive: [1] 13.4% | [2] 7.2% | [3] -7.85% | [4] -0.9% | [5] 20.4% | [6] 6.05%

CN(C)c1ccc(/C=C(\C#N)c2ccc(Cl)cc2Cl)cc1
inactive: [1] -15.8% | [2] -14.7% | [3] -0.35% | [4] -25.6% | [5] 7% | [6] 0.95%

CCNC(=O)N(C)Cc1ccc(Cl)cc1
inactive: [1] -4% | [2] 8.7% | [3] -11.6% | [4] -71.5% | [5] -8.95% | [6] -5.1%

c1cc(Nc2ccncc2)ccn1
inactive: [1] 23.6% | [2] -13% | [3] -1.9% | [4] 6.2% | [5] 0.15% | [6] 19.9%

CCOC(=O)CC1OCCO1
inactive: [1] 7.65% | [2] -3.35% | [3] -24.7% | [4] 5.25% | [5] 2.4% | [6] -5.15%

NNC(=O)C(CC(C(=O)NN)C(=O)NN)C(=O)NN
inactive: [1] 47.5% | [2] -1.5% | [3] 5.25% | [4] -22.5% | [5] 13.9% | [6] 29.7%

CCOC(=O)C(NC(=O)c1ccccc1)(N1CCN(c2cc3c(cc2F)c(=O)c(C(=O)O)cn3CC)CC1)C(F)(F)F (stereo unspecified)
inactive: [1] -29.4% | [2] -34.4% | [3] -3.3% | [4] -18.4% | [5] -14.2% | [6] -20.8%

CCCCOC(=O)OCCOCCOC(=O)OCCCC
inactive: [1] -7.75% | [2] 3.1% | [3] 2.6% | [4] -70.8% | [5] -9.2% | [6] 0.35%

O=S(=O)(Nc1ccccc1Cl)c1ccc(F)cc1
inactive: [1] -5.85% | [2] -16.1% | [3] -6.6% | [4] 4.7% | [5] -24% | [6] 20.9%

Cc1nc2ccccc2nc1C1=C(O)c2ccccc2CC1=O
inactive: [1] 0.85% | [2] 8.6% | [3] 10.1% | [4] -71.2% | [5] -10.2% | [6] 1.35%

Cc1cc(C)c2c(c1)CC(C)(C)C(=O)OC2=O
inactive: [1] -16.2% | [2] -23.9% | [3] -9.65% | [4] 2.4% | [5] -10.3% | [6] -11.2%

COC(=O)N/N=C(\C)C(CN1CCCCC1)C(C1=C(O)c2ccccc2OC1)c1ccccc1 (stereo unspecified)
inactive: [1] 6.15% | [2] 15.7% | [3] 5.25% | [4] 17.1% | [5] 4.9% | [6] 28.9%

ONC1=Nc2cc(Cl)ccc2C(=S)N2CSCC12 (stereo unspecified)
inactive: [1] 1.55% | [2] 18.6% | [3] -0.25% | [4] 0.45% | [5] -9.8% | [6] 18.8%

CC(=O)OC1C=CC(OC(C)=O)C2C1[C@H]1C3C=CC=CC3[C@@H]2S1=O (stereo partly specified)
inactive: [1] -36.8% | [2] -35.8% | [3] -17.2% | [4] -6.5% | [5] 6.25% | [6] -27.1%

CCN=C(N(CC)CC)N(CC)CC
inactive: [1] -12.1% | [2] 10.2% | [3] 2.95% | [4] -24.4% | [5] 62.7% | [6] 4.3%

CCOC(=O)c1cnc(SC)nc1N
inactive: [1] 9.25% | [2] -8.1% | [3] -7.9% | [4] -2.1% | [5] 8.95% | [6] -3.5%

O=[N+]([O-])c1ccc(-c2ccccc2)c([N+](=O)[O-])c1
inactive: [1] -3.05% | [2] 0.35% | [3] -29.8% | [4] -31.9% | [5] 1.5% | [6] 17.6%

Nc1ncnc(N)c1NC(=O)c1ccc(SCc2ccccc2)cc1
inactive: [1] -7.15% | [2] 20.9% | [3] 27.5% | [4] -21.2% | [5] 22.5% | [6] 22.2%

Cc1ccc(N=NC(=O)NNc2ccc(C)cc2Br)c(Br)c1
inactive: [1] 19.4% | [2] -8.8% | [3] -3.8% | [4] 15.2% | [5] -6.5% | [6] 14.6%

COc1ccc(NS(=O)c2ccccc2OC)cc1 (stereo unspecified)
inactive: [1] 2.7% | [2] 4.5% | [3] 14.3% | [4] -18.9% | [5] 8.05% | [6] 5.5%

CCC(=O)[CH-]C(=O)CC.CCC(=O)[CH-]C(=O)CC.[Cu+2]
inactive: [1] 10.9% | [2] -1.9% | [3] 10.2% | [4] -39.4% | [5] -17.6% | [6] 0%

COC(=O)C1=C(C(=O)OC)C2CCCOC2=C(C)C1 (stereo unspecified)
inactive: [1] -1.35% | [2] 12.1% | [3] -6.15% | [4] 41.2% | [5] 14.3% | [6] 7%

CC(C)NNC(=O)c1ccc(N)cc1
inactive: [1] 16.1% | [2] 6.05% | [3] 4.55% | [4] 6.55% | [5] 4.8% | [6] 6.35%

CCCNCC(O)CNc1ccc(Cl)cc1 (stereo unspecified)
inactive: [1] 3.1% | [2] -7.15% | [3] 2.05% | [4] -9.4% | [5] -4.3% | [6] 5.65%

CCCCCOc1nc2c(c(=O)n(C)c(=O)n2C)n1C
inactive: [1] -0.4% | [2] -2.55% | [3] 4.65% | [4] -17.6% | [5] 3.45% | [6] 0.85%

CCC1(O)CCCCC1
inactive: [1] -16.4% | [2] -23.4% | [3] -30.1% | [4] -37.9% | [5] -18.6% | [6] -21.7%

CCOC(=O)N/N=C(/OCC)c1ccccc1
inactive: [1] 9.75% | [2] 2.7% | [3] -7.2% | [4] 5.8% | [5] 13.8% | [6] 5.8%

O=C1CC2CC1C1C(=O)OC(=O)C21 (stereo unspecified)
inactive: [1] -6.8% | [2] 5.95% | [3] -6.7% | [4] -1.6% | [5] -6.9% | [6] -8.6%
